Values joined by “and” are separate entries in the source; they are usually repeats but may differ in a detail not shown here. Equal values may be shown once. Inconclusive results are not listed. Active and inactive are the calls of the source. Unless noted, calls come from the whole dose curve; as a rule, active = well fitted curve in the direction sought with a large enough effect in the repeat runs; inconclusive = weak or mixed curves; inactive = no such curve, though single readings can be large; an effect the other way counts as inactive or inconclusive.
How the values were obtained:
[1] = molecular target: Thyrotropin receptor (Homo sapiens) (UniProt P16473); assay: qHTS assay to identify small molecule agonists of the thyroid stimulating hormone receptor (TSHR) signaling pathway (AID 1224843; calls by dose curve; note: nearly all actives have a fitted effect of over 45% in size); conditions: TSHR-HEK293 cells, cAMP HTRF, agonist mode, 30 min; series mostly up to 92.4 µM
Chain of Thyrotropin receptor (Homo sapiens) (P16473 whole entry, looked up): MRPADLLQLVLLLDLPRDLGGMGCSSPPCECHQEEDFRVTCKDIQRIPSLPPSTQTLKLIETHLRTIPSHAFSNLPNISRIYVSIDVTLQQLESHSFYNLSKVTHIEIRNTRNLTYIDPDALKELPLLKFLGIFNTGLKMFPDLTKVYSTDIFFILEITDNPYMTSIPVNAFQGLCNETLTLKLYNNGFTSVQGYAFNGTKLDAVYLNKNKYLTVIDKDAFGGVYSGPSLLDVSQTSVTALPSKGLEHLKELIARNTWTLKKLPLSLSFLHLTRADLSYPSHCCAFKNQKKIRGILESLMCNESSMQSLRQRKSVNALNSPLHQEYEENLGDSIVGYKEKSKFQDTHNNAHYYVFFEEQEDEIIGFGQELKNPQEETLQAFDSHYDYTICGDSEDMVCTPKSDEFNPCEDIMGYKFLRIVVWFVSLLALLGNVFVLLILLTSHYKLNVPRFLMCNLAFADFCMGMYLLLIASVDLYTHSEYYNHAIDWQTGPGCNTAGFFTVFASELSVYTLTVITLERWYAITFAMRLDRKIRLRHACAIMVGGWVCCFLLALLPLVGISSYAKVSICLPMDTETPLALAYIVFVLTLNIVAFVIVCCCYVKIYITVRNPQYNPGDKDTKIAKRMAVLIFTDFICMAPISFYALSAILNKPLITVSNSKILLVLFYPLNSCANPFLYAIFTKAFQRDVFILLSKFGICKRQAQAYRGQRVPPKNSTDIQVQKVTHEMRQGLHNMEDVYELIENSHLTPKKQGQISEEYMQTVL
Procedure, shortened: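 TSHR-HEK293 cells in agonist mode, 30 min room-temperature step, then cAMP measured by competitive HTRF (cAMP-d2 with anti-cAMP cryptate) after 1 h at room temperature. Tested at 15 concentrations in triplicate.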

[2] = qHTS assay to identify small molecule agonists of the hypoxia (HIF-1) signaling pathway - cell viability counter screen (AID 1224844; calls by dose curve; note: nearly all actives have a fitted effect of over 50% in size); conditions: HRE-bla ME-180 viability, CellTiter-Glo luminescence, 17 h; series mostly up to 76.8 µM
Procedure, shortened: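 Tox21 10K compounds were added to HRE-bla ME-180 cells (0.5% dialyzed FBS) and incubated 17 hrs at 37C; ATP-based CellTiter-Glo luminescence then reported cell viability in the same wells.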

[3] = qHTS assay to identify small molecule agonists of H2AX (AID 1224845; active = well fitted activation curve with a large enough effect in the signal ratio in the repeat runs, not every such curve was filed as active; the % refers to the signal ratio); conditions: CHO-K1 phospho-H2AX Ser139 HTRF, 3 h; series mostly up to 154 µM
Procedure, shortened: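 Wild-type CHO-K1 cells, plated overnight, exposed 3hr at 37C to 15 concentrations (0.76% DMSO final). Lysed, then HTRF anti-pH2AX (S139) cryptate and anti-H2AX-d2 antibodies, 24 hr room temperature; 665/620 nm emission read.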

[4] = qHTS assay to identify small molecule agonists of the hypoxia (HIF-1) signaling pathway (AID 1224846; active = well fitted activation curve with a large enough effect in the signal ratio in the repeat runs, not every such curve was filed as active; the % refers to the signal ratio); conditions: HRE-bla ME-180 cells, beta-lactamase ratio, 17 h; series mostly up to 76.8 µM
Procedure, shortened: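 Steps: seed ME-180 HRE-bla cells (2,000/well, 0.5% dialyzed FBS); incubate 5 hrs at 37C; pin-transfer compounds or DMSO; incubate 17 hrs; add LiveBLAzer B/G substrate CCF4-AM; measure reporter activation by FRET.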

[5] = qHTS assay to identify small molecule antagonists of the estrogen related receptor (ERR) signaling pathway from Tox21 library (AID 1224848); conditions: ERR reporter cell line, luciferase antagonist mode, 18 h; series mostly up to 92.4 µM; note: nearly all actives have a fitted effect of over 50% in size
Procedure, shortened: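 ERR reporter cell line (from NTP) seeded 2,000 cells/well, rested 6 h at 37 C/5% CO2, then pin-dosed with compounds in DMSO. After 18 h at 37 C, ONE-Glo added; luminescence read after 30 min at room temperature.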

[6] = qHTS assay to identify small molecule agonists of the estrogen related receptor (ERR) signaling pathway from Tox21 library (AID 1224849; calls by dose curve; note: nearly all actives have a fitted effect of over 15% in size); conditions: ERR reporter cell line, ONE-Glo luciferase, 18 h
Procedure, shortened: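 Agonist signal is luciferase luminescence from an ERR reporter cell line treated 18 h at 37 C with DMSO-dissolved compounds, read 30 min after ONE-Glo addition at room temperature.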

[7] = qHTS RealTime-Glo MT Cell Viability Assay in HepG2 cells - 24 hour (AID 1224867); conditions: RealTime-Glo luminescence; series mostly up to 76.8 µM; note: nearly all actives have a fitted effect of over 50% in size
Procedure, shortened: (§1)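 Cells + NanoLuc/prosubstrate dispensed (600 cells/well) → 5 h at 37 C/5% CO2 → compounds in DMSO transferred → 40 h incubation at 37 C, luminescence read at 0, 8, 16, 24, 32, 40 h.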

[8] = qHTS RealTime-Glo MT Cell Viability Assay in HEK293 cells - 32 hour (AID 1224868); conditions: RealTime-Glo luminescence; series mostly up to 76.8 µM; note: top concentration of the series differs between compounds; nearly all actives have a fitted effect of over 50% in size
Procedure, shortened: (§2)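 Tox21 10K qHTS, HEK293, 600 cells/well, RealTime-Glo reagent co-dispensed with cells; 5 h preincubation, compound by pintool, 37 C, luminescence at 0–40 h.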

[9] = A CellTox Green Cytotoxicity Assay to monitor cytotoxicity in HEK293 cells - 0 hour (AID 1224869); conditions: CellTox Green fluorescence; series mostly up to 76.8 µM; note: nearly all actives have a fitted effect of over 50% in size
Procedure, shortened: (§3)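 Cytotoxicity was tracked continuously in HEK293 cells by a DNA-binding dye excluded from viable cells. Compounds were transferred in DMSO 5 h after seeding; fluorescence was recorded at intervals up to 40 h.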

[10] = qHTS RealTime-Glo MT Cell Viability Assay in HepG2 cells - 40 hour (AID 1224870); conditions: RealTime-Glo luminescence; series mostly up to 76.8 µM; note: nearly all actives have a fitted effect of over 50% in size
Procedure, shortened: (§4)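 HepG2 cells (600/well) mixed with RealTime-Glo MT reagent, settled 5 h at 37 C/5% CO2 before compound addition. Nonlytic NanoLuc luminescence from viable-cell prosubstrate reduction read repeatedly during 40 h treatment at 37 C.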

[11] = A CellTox Green Cytotoxicity Assay to monitor cytotoxicity in HEK293 cells - 40 hour (AID 1224871); conditions: CellTox Green fluorescence; series mostly up to 76.8 µM; note: nearly all actives have a fitted effect of over 45% in size
Procedure, shortened: as §3

[12] = qHTS RealTime-Glo MT Cell Viability Assay in HEK293 cells - 16 hour (AID 1224872); conditions: RealTime-Glo luminescence; series mostly up to 76.8 µM
Procedure, shortened: as §2

[13] = qHTS RealTime-Glo MT Cell Viability Assay in HepG2 cells - 8 hour (AID 1224873); conditions: RealTime-Glo luminescence; series mostly up to 76.8 µM; note: nearly all actives have a fitted effect of over 55% in size
Procedure, shortened: as §4

[14] = qHTS RealTime-Glo MT Cell Viability Assay in HEK293 cells - 40 hour (AID 1224874); conditions: RealTime-Glo luminescence; max response: stronger effect = lower value; note: nearly all actives have a fitted effect of over 50% in size
Procedure, shortened: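 Nonlytic bioluminescent viability monitoring. HEK293 at 600 cells/well with reagent; 5 h settle; compound transfer by pintool; plates held at 37 C and read at set time points.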

[15] = A CellTox Green Cytotoxicity Assay to monitor cytotoxicity in HEK293 cells - 24 hour (AID 1224875); conditions: CellTox Green fluorescence; series mostly up to 76.8 µM; note: nearly all actives have a fitted effect of over 45% in size
Procedure, shortened: as §3

[16] = qHTS RealTime-Glo MT Cell Viability Assay in HepG2 cells - 32 hour (AID 1224877); conditions: RealTime-Glo luminescence; series mostly up to 76.8 µM; note: nearly all actives have a fitted effect of over 55% in size
Procedure, shortened: as §1

[17] = A CellTox Green Cytotoxicity Assay to monitor cytotoxicity in HepG2 cells - 24 hour (AID 1224878); conditions: CellTox Green fluorescence; series mostly up to 76.8 µM; note: nearly all actives have a fitted effect of over 45% in size
Procedure, shortened: (§5)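 Real-time, homogeneous cytotoxicity readout: dead-cell DNA staining by CellTox Green in HepG2 monolayers, fluorescence measured at timed intervals up to 40 h of continuous compound exposure.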

[18] = A CellTox Green Cytotoxicity Assay to monitor cytotoxicity in HepG2 cells - 40 hour (AID 1224879); conditions: CellTox Green fluorescence; series mostly up to 76.8 µM; note: nearly all actives have a fitted effect of over 40% in size
Procedure, shortened: as §5

[19] = A CellTox Green Cytotoxicity Assay to monitor cytotoxicity in HepG2 cells - 16 hour (AID 1224876); conditions: CellTox Green fluorescence; series mostly up to 76.8 µM; note: nearly all actives have a fitted effect of over 45% in size
Procedure, shortened: as §5

[20] = qHTS assay to identify small molecule agonists of H2AX - cell viability counter screen (AID 1224847; calls by dose curve; note: top concentration of the series differs between compounds; nearly all actives have a fitted effect of over 30% in size); conditions: CHO-K1 viability, CellTiter-Glo luminescence, 3 h; series mostly up to 154 µM
Procedure, shortened: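 Wild-type CHO-K1 cells (10% FBS medium) were plated overnight at 37C, exposed to compounds at 15 concentrations for 3 hr at 37C (0.76% DMSO final), and viability was read as CellTiter-Glo luminescence after 30 min at room temperature.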
% is set by controls: 0 for no effect and ±100 for the full control effect.

OCCCc1ccccc1
inactive: Potency [1] | Potency [2] | Potency [3] | outcome [4] | Potency [5] | activity change, positive = activation ([6]; at 42.5 µM (top of the series)) -1.08% | activity change, positive = activation ([6]; at 92.4 µM (top of the series)) 4.65% | outcome [7] | Potency [8] | Potency [9] | outcome [10] | Potency [11] | Potency [12] | outcome [13] | max response [14] 12.9% and 2.88% | Potency [15] | outcome [16] | Potency [17] | Potency [18]

CCCCCCCC(=O)OCC(O)CO (configuration not stated)
inactive: Potency [1] | Potency [2] | Potency [3] | outcome [4] | Potency [5] | activity change, positive = activation ([6]; at 92.4 µM (top of the series)) 1.37% | outcome [7] | Potency [8] | Potency [9] | outcome [10] | Potency [11] | Potency [12] | outcome [13] | max response [14] 11.2% and -0.735% | Potency [15] | Potency [19] | outcome [16] | Potency [18]

CCOCCO
inactive: Potency [1] | Potency [2] | Potency [3] | outcome [4] | outcome [7] | Potency [8] | Potency [9] | outcome [10] | Potency [11] | Potency [12] | outcome [13] | max response [14] 1.5% and 7.11% | Potency [15] | outcome [16] | Potency [17] | Potency [18]

Oc1cccc(O)c1
inactive: Potency [1] | Potency [2] | Potency [3] | outcome [4] | Potency [5] | activity change, positive = activation ([6]; at 42.5 µM (top of the series)) 6.02% | activity change, positive = activation ([6]; at 92.4 µM (top of the series)) -15.4% and -1.21% | outcome [7] | Potency [8] | Potency [9] | outcome [10] | Potency [11] | Potency [12] | outcome [13] | max response [14] -0.181% and -6.38% and 1.58% | Potency [15] | Potency [19] | outcome [16] | Potency [18]

N[C@@H](Cc1c[nH]c2ccccc12)C(=O)O
inactive: Potency [1] | Potency [2] | Potency [3] | outcome [4] | outcome [7] | Potency [8] | Potency [9] | outcome [10] | Potency [11] | Potency [12] | outcome [13] | max response [14] 11.5% | Potency [15] | outcome [16] | Potency [17] | Potency [18]

CN(C)C=O
inactive: Potency [1] | Potency [2] | Potency [3] | outcome [4] | Potency [5] | activity change, positive = activation ([6]; at 92.4 µM (top of the series)) 7.34% and 6.88% | outcome [7] | Potency [8] | Potency [9] | outcome [10] | Potency [11] | Potency [12] | outcome [13] | max response [14] 2.24% and 2.36% | Potency [15] | Potency [19] | outcome [16] | Potency [17] | Potency [18]

COc1ccccc1O
inactive: Potency [1] | Potency [2] | Potency [3] | outcome [4] | outcome [7] | Potency [8] | Potency [9] | outcome [10] | Potency [11] | Potency [12] | outcome [13] | max response [14] 18.7% and 1.57% and 2.8% | Potency [15] | outcome [16] | Potency [18]

O=C1CCCCCN1
inactive: Potency [1] | Potency [2] | Potency [3] | outcome [4] | Potency [5] | activity change, positive = activation ([6]; at 92.4 µM (top of the series)) 0.0496% and -0.16% | outcome [7] | Potency [8] | Potency [9] | outcome [10] | Potency [11] | Potency [12] | outcome [13] | max response [14] -1.34% and -3.41% | Potency [15] | outcome [16] | Potency [17] | Potency [18]

Cc1cccc(Nc2cc(Cl)nc(SCC(=O)O)n2)c1C
inactive: Potency [1] | Potency [2] | Potency [3] | Potency [20] | outcome [7] | Potency [8] | Potency [9] | outcome [10] | Potency [11] | Potency [12] | outcome [13] | max response [14] -8.11% and -6.81% and -0.208% | Potency [15] | Potency [19] | outcome [16] | Potency [17] | Potency [18]

COC(=O)c1ccc(O)cc1
inactive: Potency [1] | Potency [2] | Potency [3] | outcome [4] | Potency [9] | Potency [11] | Potency [15] | Potency [19] | Potency [17] | Potency [18]
